Screening data from PubChem.
This is a sample that favours compounds with a hit; in the whole collection about 11% have one here.
Sfp PPTase inh – Sfp phosphopantetheinyl transferase inhibition; Q9F4F7; Biochemical Sfp PPTase activity, qHTS; Potency, µM, hits mostly inhibitors; 3.5% of 310,000 active;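 note: the enzyme is Sfp with the accession as filed and its product quenches rhodamine fluorescence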
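Fluorescence-quenching assay with 15 nM Sfp, 5 uM rhodamine-CoA and 12.5 uM BHQ-2-labelled ybbR peptide in pH 7.6 Hepes/MgCl2 buffer. Enzyme was pre-incubated with compound for 15 min at room temperature. Rate was taken from the 30-min fluorescence change (525/598 nm).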
Tau fluor cs – counter-screen for tau fibril formation inhibitors; tau K18 P301L Alexa594 fluorescence, heparin fibrillization; Potency, µM (series often up to 57.7 µM); 0.93% of 280,000 active; note: nearly all actives have a fitted effect of over 55% in size
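Human K18 P301L tau (15 uM unlabeled plus 0.24 uM Alexa 594-labeled, final) in 100 mM sodium acetate pH 7 was mixed with compound and 20 uM heparin and incubated 6 hr at 37 C.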
Tau FP inhib – inhibitors of human tau fibril formation. AID 1468. P10636. 0.39% of 280,000 active. K18 P301L tau heparin fibrillization, Alexa594 FP, 6 h. Potency, µM (doses to about 57.7 µM), usual class: inhibitors; note: nearly all actives have a fitted effect of over 55% in size
Target sequence (P10636 561-689 P618L limits assumed): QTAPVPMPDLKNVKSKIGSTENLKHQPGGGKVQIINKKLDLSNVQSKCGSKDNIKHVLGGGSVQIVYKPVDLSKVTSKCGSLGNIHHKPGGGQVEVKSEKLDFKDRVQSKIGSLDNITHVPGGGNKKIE
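Quantitative HTS format: compounds meet 15 uM recombinant K18 P301L tau and Alexa 594-tau tracer in 100 mM sodium acetate pH 7; 20 uM heparin triggers fibrillization at 37 C over 6 hr; FP gives the signal.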
Tau fibril ThT – tau fibrillization inhibition (ThT binding) | recombinant tau K18 P301L (four-repeat tau fragment), heparin-induced fibrillization, ThT fluorescence | P10636 | Potency, µM (highest dose often 57.4 µM), most hits filed as inhibitors | 2.1% of 270,000 active; note: nearly all actives have a fitted effect of over 55% in size
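Heparin-induced (20 uM) aggregation of recombinant human K18 P301L tau, 15 uM unlabeled with 0.24 uM labeled, pH 7 acetate buffer, 6 hr at 37 C with compound. Fibrils quantified by 30 uM ThT fluorescence after 1 hr ambient incubation.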
G9a block – inhibitors of human histone lysine methyltransferase G9a. Potency, µM (titrated, usually from 102 µM), actives largely listed as inhibitors. AID 504332. G9a H3K9 monomethylation, AlphaScreen, 2 h. 8.8% of 350,000 active; note: nearly all actives have a fitted effect of over 75% in size
Target sequence (Q96KQ7 913-1193 limits assumed): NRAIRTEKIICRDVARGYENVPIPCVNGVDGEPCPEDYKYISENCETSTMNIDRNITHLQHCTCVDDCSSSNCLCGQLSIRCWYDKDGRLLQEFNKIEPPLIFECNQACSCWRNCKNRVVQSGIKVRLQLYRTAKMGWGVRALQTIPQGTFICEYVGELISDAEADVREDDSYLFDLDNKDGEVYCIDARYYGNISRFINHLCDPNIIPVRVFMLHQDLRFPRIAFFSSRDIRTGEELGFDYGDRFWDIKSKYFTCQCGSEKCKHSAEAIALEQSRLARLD
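Quantitative HTS format: methyltransferase activity on a biotin-tagged H3K9 peptide is measured by AlphaScreen, using a rabbit anti-monomethyl-H3K9 antibody with streptavidin donor and anti-IgG acceptor beads. Final levels are 20 nM enzyme, 500 nM peptide, 20 uM SAM; 2 h RT.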
Coupling enz – counter-screen for Giardia aldolase inhibitors: coupling enzyme system | coupling enzyme system counterscreen, AmpLite Red fluorescence | activity change, negative = inhibition, % at 58.2 µM, hits read low | 0.67% of 290,000 active; in the data active = activity change below about -30%
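Activity here indicates interference with the coupling reaction, not aldolase inhibition. Compounds at 57.5 uM final met coupling enzymes for 10 min at RT; substrate and AmpLite Red detection followed, with a 525/598 nm fluorescence read after 20 min.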
Large screens that a line does not name were inactive; [ ] = dose if it differs, or a comment. Unless noted, calls come from the whole dose curve; as a rule, active = well fitted curve in the direction sought with a large enough effect; inconclusive = small, poorly fitted or top-dose-only effect, or another doubt; inactive = no such curve, though single readings can be large; an effect the other way counts as inactive or inconclusive.

COc1cccc(NC(=O)CN(C)CC(=O)NC(C)c2ccccc2)c1 (centres undefined)	G9a block 70.8µM
C[C@@H](NC(=O)[C@@H]1Cc2ccccc2CN1)C(=O)NCc1ccco1	G9a block 50.1µM (no result: Tau fluor cs, Tau FP inhib, Tau fibril ThT, Coupling enz)
CC(C)c1ccc(C(=O)Nc2ccc(N3CCOCC3)cc2)cc1	G9a block 50µM
CC1(C)C[C@](C)(C(=O)c2ccccc2)C=C1c1ccccc1	none (no result: G9a block)
CC(=O)c1cc(-c2ccccc2)[nH]c1N1CCOCC1	Sfp PPTase inh inconclusive, Tau FP inhib inconclusive, Tau fibril ThT 32µM, G9a block inconclusive
O=C(NCc1ccncc1)c1cc2ccccc2nc1Cl	G9a block 45µM
COc1ccc2[nH]c(C(=O)N3CCC(CO)(Cc4cccc(C(F)(F)F)c4)CC3)c(C)c2c1	G9a block 79µM (no result: Tau fluor cs, Tau FP inhib, Tau fibril ThT)
O=C(CCN1CCOCC1)c1ccc(Br)cc1	Tau fibril ThT inconclusive (no result: G9a block)
CC1CCN(C(c2ccc(N(C)C)cc2)c2nnnn2C(C)(C)C)CC1 (centres undefined)	Sfp PPTase inh 20µM, Tau fluor cs inconclusive, Tau fibril ThT 10µM, G9a block inconclusive
O=C(NC(c1ccccc1)c1ccccc1)c1ccc(Br)o1	none
O=C(COc1ccccc1F)Nc1nnc(-c2ccncc2)s1	G9a block 71µM
CCCN1CCOC(CC(=O)Nc2ccc([N+](=O)[O-])cc2)C1=O (centres undefined)	Tau fibril ThT inconclusive, G9a block 20µM
Cc1csc(=O)n1CC(=O)OCC(=O)NCc1ccc(Cl)cc1Cl	none (no result: Sfp PPTase inh, Tau fluor cs, Tau FP inhib, Tau fibril ThT, Coupling enz)
COc1ccc2c(c1)sc1ncc(C(=O)NCc3cccc(Cl)c3)c(=O)n12	none (no result: Sfp PPTase inh, Coupling enz)
CCc1cc(C(c2ccncc2)N2CCN(C)CC2)c(NC(=O)c2ccccc2)s1 (centres undefined)	G9a block 40µM
CCc1cccc(NC(=O)COc2cc(=O)n(CC)c3ccccc23)c1	G9a block inconclusive (no result: Sfp PPTase inh, Coupling enz)
Cc1ccc(C(C)CCN2CCC(n3nccc3NC(=O)c3ccccc3)CC2)o1 (centres undefined)	G9a block 28µM (no result: Tau fluor cs, Tau FP inhib, Tau fibril ThT)
COC(=O)CCC(=O)OC1(C)C(=O)C=C2C=C(C3CC3)N(CCN3CCOCC3)C=C2C1=O (centres undefined)	Coupling enz -46
Cc1ccccc1NS(=O)(=O)c1cc(C(=O)Nc2cccc([N+](=O)[O-])c2)ccc1C	Sfp PPTase inh inconclusive, Tau fluor cs 14.1µM[quencher], Tau fibril ThT inconclusive
Cn1c(SCC#N)nnc1-c1cnccn1	G9a block 1.4µM
CC(C)(c1ccccc1)c1ccc(OCCCNCCO)cc1	none
O=C(c1ccc(Br)cc1)N(Cc1ccco1)c1ccccn1	none (no result: Sfp PPTase inh, Coupling enz)
CCn1ncc(NC(=S)NCCc2ccc(OC)c(OC)c2)c1C(N)=O	G9a block inconclusive
O=C(NC(=S)Nc1ccccc1[N+](=O)[O-])c1ccccc1	Sfp PPTase inh 28µM, Tau fluor cs inconclusive, G9a block 25µM
CCN(CCn1cccn1)C(=O)CC1C(=O)NCCN1Cc1ccc(F)c(F)c1 (centres undefined)	G9a block inconclusive
CC(C)(C)c1ccc(C(=O)Nc2ccc(N3CCOCC3)cc2)cc1	Tau fluor cs inconclusive, Tau fibril ThT 4.5µM
O=C(c1cc([N+](=O)[O-])ccc1N1CCOCC1)N1CCCCC1	none
O=C(O)CCN1C(=O)/C(=C/c2cn(-c3ccccc3)nc2-c2cccs2)SC1=S	none
COC(=O)c1oc2ccc(Br)cc2c1NC(=O)CCN1CCOCC1	none
COc1cc(C2C(C(C)=O)=C(O)C(=O)N2CCc2ccc(OC)c(OC)c2)ccc1O (centres undefined)	none
Cc1ccc(S(=O)(=O)/N=C2/C=C(Sc3ncn[nH]3)C(=O)c3ccccc32)cc1	Sfp PPTase inh 3.2µM, Tau fluor cs inconclusive, Tau FP inhib 14µM, Tau fibril ThT 3.5µM, G9a block 0.56µM, Coupling enz -55
COc1cccc(CNc2cccc(C(F)(F)F)c2)c1O	Tau fluor cs inconclusive
O=C(N/C=C\c1ccccc1)NCc1ccc(Cl)cc1Cl	G9a block 25.1µM
Nc1ccccc1NC(=O)c1ccc(CNC(=O)OCc2cccnc2)cc1	none (no result: Tau fluor cs, Tau FP inhib, Tau fibril ThT, G9a block)
O=C(CN1C(=O)c2ccccc2C1=O)N1CCN=C1c1ccccc1	none
COc1ccc(C)cc1NC(=O)C/C(C)=N/NC(=O)Cc1cccc2ccccc12	none (no result: Tau fluor cs, Tau FP inhib, Tau fibril ThT)
COc1cc2nc(Nc3cccc(C)c3)nc(N)c2cc1OC	Tau fluor cs inconclusive, Tau FP inhib inconclusive, Tau fibril ThT inconclusive (no result: Sfp PPTase inh, Coupling enz)
COc1ccc(OC2C(=O)N(c3ccc(C)c(C)c3)C2c2ccc(OC)c(OC)c2)cc1 (centres undefined)	none
COc1ccc(-c2nc3sc(CCNC(=O)Cc4ccccc4)c(C)n3n2)cc1	G9a block 3.55µM (no result: Sfp PPTase inh, Coupling enz)
Cc1[nH]n(C(N)=S)c(=O)c1N=Nc1ccc2ccccc2c1	Tau fluor cs inconclusive, Tau fibril ThT 2.82µM, G9a block 31.6µM
CCOc1ccc(CCNC(=O)CCc2c(C)nc3c(c(C)nn3-c3ccccc3)c2C)cc1OCC	Tau fibril ThT inconclusive (no result: Sfp PPTase inh, Coupling enz)
Cc1oc(C(C)(C)C)cc1C(=O)Nc1ccc(N2CCOCC2)cc1	Tau fibril ThT inconclusive, G9a block 45µM
Cn1cnc2cc(NCc3ccc(Cl)cc3)ccc21	G9a block 44.7µM (no result: Tau fluor cs, Tau FP inhib, Tau fibril ThT)
O=C(Nc1nc2cc3c(cc2s1)OCO3)C1CC1	none (no result: Tau fibril ThT, G9a block)
CC(=O)Nc1ccc(C(=O)OCC(=O)Nc2c(F)cccc2F)cc1	none
COC(=O)c1ccc(NC(=O)CN(CCc2ccccc2)S(=O)(=O)c2ccc(OC)cc2)cc1	Tau fluor cs inconclusive, Tau FP inhib inconclusive (no result: Sfp PPTase inh, Coupling enz)
